Screening results from PubChem.
Tau fluor cs = counter-screen for tau fibril formation inhibitors | tau K18 P301L Alexa594 fluorescence, heparin fibrillization | Potency, µM (titrated, usually from 57.7 µM), without a hit: at the top dose activity change, negative = decrease | hit rate 0.93% among 280,000; also: potency is read from the fitted curve at half-maximal effect; nearly all actives have a fitted effect of over 55% in size
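Human tau K18 P301L (15 uM unlabeled, 0.24 uM Alexa 594-labeled) in 100 mM sodium acetate pH 7 with 20 uM heparin, 6 hr at 37 C. ThT 30 uM added, 1 hr ambient; Alexa 594 FP and total fluorescence read at 555/632 nm.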
Tau fibril ThT = blocks human tau fibril formation measured by thioflavin T; P10636; recombinant tau K18 P301L (four-repeat tau fragment), heparin-induced fibrillization, ThT fluorescence; Potency, µM (doses to about 57.4 µM), inactives show top-dose activity, negative = inhibition, usual class: inhibitors; hit rate 2.1% among 270,000; AID 1460; also: potency is read from the fitted curve at half-maximal effect; nearly all actives have a fitted effect of over 55% in size
Target sequence (P10636 561-689 P618L limits assumed): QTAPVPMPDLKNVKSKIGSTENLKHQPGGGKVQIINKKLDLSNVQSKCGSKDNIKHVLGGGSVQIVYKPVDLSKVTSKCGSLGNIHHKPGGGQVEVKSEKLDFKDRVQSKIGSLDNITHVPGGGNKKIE
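Aggregation was driven by heparin (20 uM final) acting on recombinant tau […] bearing P301L in 100 mM sodium acetate pH 7; fibrils were detected with Thioflavin T.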
Sfp PPTase inh = blocks B. subtilis Sfp PPTase activity; Biochemical Sfp PPTase activity, qHTS; Potency, µM, for inactives: largest response in the series, negative = inhibition, actives largely listed as inhibitors; hit rate 3.5% among 310,000; AID 1490;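 also: the enzyme is Sfp with the accession as filed and its product quenches rhodamine fluorescence; potency is read from the fitted curve at half-maximal effect; 0% = enzyme reaction without inhibitor and -100% = no enzyme wells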
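With Hepes-Na pH 7.6 buffer containing 10 mM MgCl2, Sfp (15 nM) modified BHQ-2-YbbR (12.5 uM) using rhodamine-CoA (5 uM). Two reads 30 minutes apart at 525/598 nm yielded each well's rate.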
G9a inh = G9a (human) methyltransferase inhibition; Q96KQ7; G9a H3K9 monomethylation, AlphaScreen, 2 h; Potency, µM (titrated, usually from 102 µM), for the others: top-dose activity, negative = inhibition, actives largely listed as inhibitors; hit rate 8.8% among 350,000; also: potency is read from the fitted curve at half-maximal effect; nearly all actives have a fitted effect of over 75% in size
Target sequence (Q96KQ7 913-1193 limits assumed): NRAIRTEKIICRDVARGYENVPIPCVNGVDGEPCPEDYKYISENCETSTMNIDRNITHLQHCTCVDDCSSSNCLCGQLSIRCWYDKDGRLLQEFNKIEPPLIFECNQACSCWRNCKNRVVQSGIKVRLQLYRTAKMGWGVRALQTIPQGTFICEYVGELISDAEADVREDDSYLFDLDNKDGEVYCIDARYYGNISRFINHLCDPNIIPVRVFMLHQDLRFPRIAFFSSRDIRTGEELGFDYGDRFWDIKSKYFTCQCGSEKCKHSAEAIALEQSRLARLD
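Enzyme 20 nM + cpd, 15 min RT; add b-H3K9 pep 500 nM / SAM 20 uM; 2 h RT; anti-H3K9me1 Ab 0.5 ug/mL + SA donor / anti-rabbit acceptor beads 20 ug/mL each, 10 min; AlphaScreen read.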
Coupling enz = inhibits coupling enzyme system, counter-screen for aldolase hits. coupling enzyme system counterscreen, AmpLite Red fluorescence. activity change, negative = inhibition, % at 58.2 µM, hits read low. hit rate 0.67% among 290,000. AID 2472; in the data active = activity change below about -30%
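Coupling enzymes only (glyceraldehyde-3-phosphate) + compound, at 57.5 uM final, 10 min RT; add substrate/coupling/AmpLite Red mix, 20 min RT; fluorescence ex 525/em 598 nm. Actives flag coupling-system interference.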
Tau FP inhib = blocks human tau fibril formation measured by polarization; K18 P301L tau heparin fibrillization, Alexa594 FP, 6 h; Potency, µM (series often up to 57.7 µM), for the others: at the top dose activity, negative = inhibition, most hits filed as inhibitors; hit rate 0.39% among 280,000; AID 1468; also: potency is read from the fitted curve at half-maximal effect; nearly all actives have a fitted effect of over 55% in size
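Compound effects on tau fibrillization are measured by Alexa 594 fluorescence polarization (ex 555, em 632 nm). K18 P301L tau is used at 15 uM with 0.24 uM labeled tracer, and 20 uM heparin induces aggregation over 6 hr at 37 C.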
* = called active by the depositor; ? = inconclusive; . = no result given; [ ] = another dose, or the depositor's remark. Shown are actives, neighbours in structure and some others; about 11% of the full set was active somewhere. Unless noted, calls follow the shape of the dose curve; as a rule, active = well fitted curve in the direction sought with a large enough effect; inconclusive = small, poorly fitted or top-dose-only effect, or another doubt; inactive = no such curve, though single readings can be large; an effect the other way counts as inactive or inconclusive. Unless noted, % is scaled to controls: 0 for no effect and ±100 for the full control effect.

SMILES | Tau fluor cs | Tau fibril ThT | Sfp PPTase inh | G9a inh | Coupling enz | Tau FP inhib
CCOc1ccccc1N(C)C(=O)c1sc2nc3n(c(=O)c2c1C)CCCC3 | -9% | ? | . | ? | . | ?
Cc1cccc(-n2c(CNC(=O)c3ccc(S(=O)(=O)N4CCCC4)cc3)n[nH]c2=S)c1 | -4% | -9% | -17% | 0.71µM* | -6 | 2%
CCCCn1c(=O)nc2n(-c3ccc(F)cc3)c3ccccc3cc-2c1=O | -2% | -3% | . | ? | . | 6%
C=CCN(CC=C)S(=O)(=O)c1ccc2nc(NC(=O)C3CCCO3)sc2c1 (centres undefined) | -14% | -4% | 7% | 1.3µM* | 5 | -7%
Cc1ccc(NC(=S)Nc2ccccn2)cc1C | -18% | -14% | -4% | . | 1 | -2%
CCOc1ccc(CC(=O)Nc2ccc3nc(N4CCCCC4)cc(C)c3c2)cc1OCC | ? | ? | . | -12%[59 µM] | . | ?
CCOC(=O)C1C(=O)NC(SCC(=O)Nc2nccs2)=C(C#N)C1c1ccccc1OCC (centres undefined) | -23% | ? | 14µM* | 1.6µM* | 5 | ?
Cc1cc(C)nc(NS(=O)(=O)c2cccs2)c1 | 9% | 13% | -8% | 56µM* | 0 | 7%
CC1=NN(c2cccc(Cl)c2)C(=O)C1 | -24% | ? | 5% | 3%[59 µM] | 1 | 5%
CC1=NN(c2ccc(Br)cc2)C(=O)/C1=C/c1ccc(-c2ccccc2C(=O)O)o1 | . | . | 5% | 35µM* | 12 | .
COC(=O)CCCc1nc2ccccc2s1 | -2% | -9% | 20% | 63%[59 µM] | -1 | 1%
CCc1ccccc1NC(=O)CNC(=O)CCNC(=O)Nc1ccccc1 | . | . | . | 9%[12.7 µM] | . | .
O=C1/C(=C/c2cccs2)NC(=S)N1C1CC1 | -10% | ? | -3% | 40µM* | 4 | 6%
COc1cccc(CNC(=O)c2cc(=O)[nH]c3ccc(S(=O)(=O)N4CCOCC4)cc23)c1 | . | . | . | 25%[12.7 µM] | . | .
COc1ccc(Cc2noc(CN(C)CC(O)c3ccccc3)n2)cc1OC (centres undefined) | -8% | -11% | -8% | . | 3 | -1%
O=C(c1cccc(Cl)c1)N1CCC(c2nc3c(nnn3Cc3ccc(F)cc3F)c(=O)[nH]2)CC1 | -4% | -2% | . | -1%[59 µM] | . | 3%
Fc1ccc(CN2CCN(c3ncnc4scc(-c5ccc(F)cc5)c34)CC2)cc1 | . | . | -24% | -7% | -4 | .
COc1ccc(N2CCN(C(=O)C3CCN(c4nc5ccc(C)cc5[nH]4)CC3)CC2)cc1 | -15% | ? | . | ? | . | 3%
CCCSc1nnc(NC(=O)c2sc3nc(-c4cccs4)ccc3c2N)s1 | ? | 7.9µM* | -21% | 16%[12.7 µM] | 0 | -4%
O=S(=O)(c1ccc2oc(=S)[nH]c2c1)N1CCCCC1 | -7% | -9% | 9% | 45µM* | 19 | 1%
CCOc1ccc(N/C=C/C(=O)c2ccccc2)c([N+](=O)[O-])c1 | ? | 1.4µM* | -2% | 8.9µM* | -1 | -9%
CCCN(CCC)C(=O)c1cc([N+](=O)[O-])cc2c1-c1ccc([N+](=O)[O-])cc1C2=C(C#N)C#N | ? | 32µM* | 50µM* | 45µM* | -32* | ?
CCN(CC)c1ccc(NC(=O)CCNC(=O)c2ccco2)cc1 | -9% | ? | 3% | 7.9µM* | 4 | 7%
CN(Cc1ccccc1Br)C(=O)CN1C(=O)NC2(CCCCCC2)C1=O | . | . | . | -7%[59 µM] | . | .
COc1ccc2[nH]cc(CCNc3nc(-c4ccc(N(C)C)cc4)nc4ccccc34)c2c1 | . | . | 18µM* | -2%[0.501 µM] | -6 | .
SMILES | Tau fluor cs | Tau fibril ThT | Sfp PPTase inh | G9a inh | Coupling enz | Tau FP inhib
COC(=O)Cc1c(C)c2ccc(O)c(CNCc3ccc(OC)c(OC)c3)c2oc1=O | . | . | -25% | -11%[2.33 µM] | 1 | .
Cc1ccc(/C=C(\C#N)C(=O)NC(C)c2ccccc2)o1 (centres undefined) | . | . | -11% | -22% | -1 | .
COc1ccc(OC)c(N(C)S(=O)(=O)c2cc3c(cc2C)NC(=O)CO3)c1 | . | . | 0% | ? | 0 | .
Cc1ccc(Cl)cc1N1CCN(C(=O)CN(c2ccccc2)S(=O)(=O)N(C)C)CC1 | -25% | ? | -17% | -9% | 4 | -5%
Cc1ccc2c(c1)sc(C)[n+]2CCCS(=O)(=O)[O-] | 3% | ? | 1µM* | ? | -1 | -16%
N#Cc1ncc(Cc2ccccc2)nc1C#N | . | . | 0% | 50µM* | -2 | .
c1ccc(CN2CCC(N3CCC(N4CCCCCC4)CC3)CC2)cc1 | . | . | ? | 45µM* | -2 | .
CC1CCN(CCCCOc2ccccc2Br)CC1 | 4% | 1% | 50µM* | 10µM* | 1 | -3%
CCn1c(-c2csc(-c3ccc(Cl)cc3)n2)n[nH]c1=S | -6% | ? | 9% | ? | 2 | 3%
Cc1ccc(NC(=O)c2ccc3nsnc3c2)c(Cl)c1 | . | . | 11% | -7%[59 µM] | 0 | .
NC(=O)C1CCCN(C(=O)c2ccc(NC(=O)c3cccs3)cc2)C1 (centres undefined) | . | . | . | -43%[12.7 µM] | . | .
Cc1ccccc1SCC(=O)OCC(=O)NCCNC(=O)COC(=O)CSc1ccccc1C | . | . | . | 50µM* | . | .
COc1ccccc1C(=O)Nc1cccc(OCc2cc(=O)n3c4c(sc3n2)CCCC4)c1 | -16% | -19% | . | 8%[59 µM] | . | 0%
COc1cc(C(=O)NC(=S)Nc2ccc3c(c2)OCO3)cc(OC)c1OC | -23% | -19% | -18% | . | 1 | 2%
O=C(NNC(=O)c1cc(-c2ccco2)nc2ccccc12)c1ccccc1 | -8% | -16% | 20µM* | . | 0 | 10%
CCOC(=O)c1cccc(NC(=O)N2CC=C(c3c[nH]c4ccccc34)CC2)c1 | 13µM*[quencher] | ? | . | -51%[59 µM] | . | -6%
O=C(Cc1ccc(Br)cc1)N1CCOCC1 | . | . | 20% | 79µM* | -1 | .
Cc1ccc2c(c1)C(=O)C(=O)N2CC1COc2ccccc2O1 (centres undefined) | . | . | -1% | 50µM* | -7 | .
O=C(Nc1ccc(F)cc1)C1COc2ccccc2O1 (centres undefined) | . | . | 4% | 40µM* | -1 | .
O=C(COc1ccccc1)NNC(=S)NC(=O)c1ccc(Cl)cc1Cl | -13% | ? | 50µM* | 1.4µM* | 7 | -3%
CC(=O)N1CCCc2cc(S(=O)(=O)N3CCCC(C(=O)Nc4ccc(F)cc4F)C3)ccc21 (centres undefined) | -10% | 0% | . | -6%[59 µM] | . | -14%
Cc1c(C(=O)O)cccc1-n1c(C)cc(/C=N/Nc2ccc([N+](=O)[O-])cn2)c1C | ? | 13µM* | 32µM* | 45µM* | 0 | 5%
COc1cccc(NC2=NCC(=O)N2Cc2cccs2)c1 | -2% | -12% | -9% | 50µM* | 0 | 7%
Cc1ccc(NCc2nnc3n2CCCCC3)cc1Cl | 6% | -2% | . | 6%[59 µM] | . | 1%
